This passage reports inhibition results from PubChem BioAssay AID777 (Sanford-Burnham Center for Chemical Genomics, 2007).

Screen size: about 96,000 compounds; about 19,000 (20%) were called active.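 Rule for the calls: active = blocking of liver enzyme CYP2C9 beyond about 50% at 5 µM (limit read from the data); inactive = the rest.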 Not all results are given here.

A word on the inhibition: it is the drop in the measured response relative to a control, in per cent.

The test deals with Cytochrome P450 2C9 (Homo sapiens) (UniProt P11712). In words: blockers of cytochrome P450 2C9 activity – biochemical, luminescence, ADME assay, primary screen (AID 777). Particulars: CYP2C9 Supersomes, luciferin-H conversion, at 5 µM, active compounds read high.
Sequence of Cytochrome P450 2C9 (Homo sapiens) (P11712 whole entry, looked up): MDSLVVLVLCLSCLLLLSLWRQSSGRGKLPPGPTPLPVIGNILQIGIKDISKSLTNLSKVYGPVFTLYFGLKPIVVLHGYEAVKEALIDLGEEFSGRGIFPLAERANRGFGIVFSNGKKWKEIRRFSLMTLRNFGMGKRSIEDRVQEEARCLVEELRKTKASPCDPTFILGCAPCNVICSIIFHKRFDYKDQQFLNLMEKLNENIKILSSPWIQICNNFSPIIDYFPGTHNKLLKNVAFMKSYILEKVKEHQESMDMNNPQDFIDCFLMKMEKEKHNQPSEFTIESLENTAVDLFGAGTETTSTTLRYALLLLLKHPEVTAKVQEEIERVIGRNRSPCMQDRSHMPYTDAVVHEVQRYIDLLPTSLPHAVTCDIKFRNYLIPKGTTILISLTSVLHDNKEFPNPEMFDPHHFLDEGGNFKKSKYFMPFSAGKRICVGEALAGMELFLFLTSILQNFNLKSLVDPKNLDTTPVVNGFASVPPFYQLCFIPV
For `CCOC(=O)C1CCCN(C(=O)C2CCN(c3nnc(-n4cccc4)s3)CC2)C1` (stereo not given), the inhibition is 25.6% (inactive). To `Cn1c(=O)n(C)c2cc(/C=N/NC(=O)c3cccc(Br)c3)ccc21` belongs -21.3% (inactive); to `CCOC(=O)C1CCCN(Cc2nc(N)nc(Nc3ccc(C)cc3)n2)C1` (stereo not given), 13.1% (inactive).

As to `Cc1nn(C)c(Oc2ccc(Cl)cc2)c1C=O`, the inhibition is 0% (inactive). As to `CCOC(=O)c1nc(Nc2ccc(C(=O)OC)cc2)c2ccccc2n1`, the inhibition was 59.5% (active). Regarding `O=C(NCc1ccco1)c1sc2cccc(F)c2c1Cl`, the inhibition is -26.6% (inactive).

`O=C(/C=C/c1ccc(Cl)cc1Cl)NCc1ccco1`: the inhibition is -2.5% (inactive). As to `Cc1cc(=O)n2nc(N3CCCC(C(=O)NCCC4=CCCCC4)C3)sc2n1` (stereo not given), the inhibition is 61.7% (active).

`Nc1c(C(=O)NCc2ccccc2)nnn1Cc1cccc(Cl)c1`: the inhibition was 19.3% (inactive). In the case of `CCN(CC(=O)NCc1cccs1)c1nnnn1-c1ccccc1` it was -1.7% (inactive); in that of `COc1ccc2c(c1)OC(O)(C(F)(F)C(F)F)CC2=O` (stereo not given), 78.5% (active); in that of `CCCCOC(=O)Nc1sc2nc(C)cc(C)c2c1-n1cccc1`, 37.4% (inactive). In the case of `Cc1nnc(SCC(=O)NCc2ccccc2)s1` it was -1% (inactive). Turning to `CC1=C(C(=O)OCc2ccccc2)C(c2ccco2)n2ncnc2N1` (stereo not given), the inhibition is 17.6% (inactive). In the case of `COc1cc(C(=O)Nc2nccs2)cc(OC)c1OC` it was 42% (inactive). In the case of `Cc1cccc(N2CC(C)Cn3c2nc2c3c(=O)n(CC(=O)OCc3ccccc3)c(=O)n2C)c1` (stereo not given) it was 86.9% (active); in that of `COc1ccc(C)cc1-n1nnnc1SCC(=O)c1cc(C)n(Cc2ccco2)c1C`, 27.2% (inactive); in that of `O=C(Oc1cccnc1)c1cc2ccccc2oc1=O`, 30.1% (inactive).

Take `Nc1ccc(-c2sc(N)nc2-c2ccccc2)cc1`: the inhibition is 12.4% (inactive). To `COc1ccc(C(F)(F)F)cc1N/C=C\c1nnnn1-c1ccc(C)cc1` belongs 44.6% (inactive); to `NC(=O)C1(N2CCCCC2)CCN(C2CC(=O)N(Cc3ccc(N4CCCC4=O)cc3)C2=O)CC1` (stereo not given), 50.1% (active); to `CCOc1ccc(OCC)c(NC(=O)C(NS(=O)(=O)c2ccc3c(c2)oc(=O)n3C)C(C)C)c1` (stereo not given), 17.9% (inactive). To `O=C(NCCSc1ccccc1)c1ccco1` belongs -18.4% (inactive). To `COC(=O)[C@H](C(C)C)n1c(C)c(C(C)=O)c(C(C)=O)c1C` belongs 7% (inactive); to `CN1CCN(CCCNC(=O)c2cc3c(=O)oc4ccccc4c3s2)CC1`, -15.9% (inactive); to `O=C1CN(C(=O)COC(=O)C2CC(=O)N(Cc3ccco3)C2)c2ccccc2N1` (stereo not given), -13.2% (inactive).

On to `O=C(Nc1ccc2c(c1)OCCO2)C1CCCN(c2ncccn2)C1` (stereo not given), for which the inhibition is -3.8% (inactive). In the case of `Cc1cccc(NC(=O)COc2ccccc2C)n1` it was 19.4% (inactive); in that of `CCOC(=O)C(Sc1ncc(C#N)c(N)n1)C(C)C` (stereo not given), 25.3% (inactive). For `O=[N+]([O-])c1ccc(Oc2ccc(F)cc2Br)c2ccncc12`, the inhibition is 6.1% (inactive).

Consider `Clc1ccc(Cl)c(Oc2ccc(Oc3nc(Cl)ccc3Cl)cc2)n1`, for which the inhibition is -102% (inactive). For the compound `O=C(Nc1ccc(Cl)cc1)c1ccsn1`, the inhibition is -4.3% (inactive).

For `O=C(Nc1ccc(Cl)cc1)N1CCc2[nH]c3ccccc3c2C1`, the inhibition is 14.2% (inactive).

Consider `Cc1ccc(NC(=S)NC(NC(=O)Cc2cccc3ccccc23)C(Cl)(Cl)Cl)cc1` (stereo not given), for which the inhibition was 96.6% (active).

On to `O=C(NCCN1C(=O)C2C3C=CC(C3)C2C1=O)Nc1ccccn1` (stereo not given), for which the inhibition is -16.2% (inactive).

Regarding `Cc1ccc(C)n1C(Cc1ccccc1)C(=O)O` (stereo not given), the inhibition was 28.3% (inactive). In the case of `Cc1ccc(NC2(C#N)C(=O)Nc3ccccc32)cc1` (stereo not given) it was -24.6% (inactive); in that of `CCc1nnc(NC(=O)CSc2nc3c(c(=O)n2-c2ccccc2OC)SCC3)s1`, 7.3% (inactive); in that of `Cc1ccc(-c2nnn(CC(=O)N(CCO)C(C(=O)NC(C)(C)C)c3ccncc3)n2)cc1` (stereo not given), 76.1% (active). In the case of `CCN(CC)CCCNC(=O)CCc1ccccc1` it was 1.4% (inactive); in that of `O=c1cc(CSc2ccccn2)nc(N2CCN(c3ccccc3)CC2)[nH]1`, 3.6% (inactive). In the case of `COC(=O)c1cc(C(=O)CSc2nc(C)cc(C)n2)ccc1O` it was 6% (inactive). Regarding `Cc1ccc(-n2nc(N)c3c(=O)oc(N(C)C)nc32)cc1`, the inhibition was 11.3% (inactive). Turning to `C=C(Br)Cn1c(CCCC)nc2ccccc21`, the inhibition is 35% (inactive). In the case of `C=CCn1c(SCn2nnc3ccccc3c2=O)nnc1-c1ccc(Cl)cc1` it was 67.1% (active). To `CN(C)c1ccc(CNC2C3CC4CC(C3)CC2C4)cc1` (stereo not given) belongs 4.8% (inactive); to `Cc1ccnc(N2C(=O)c3ccccc3C2Nc2ccc3c(c2)OCCO3)c1` (stereo not given), 71% (active); to `COc1ccc(CCn2c(-c3ccco3)nc3nc4ccccc4nc32)cc1OC`, 34.7% (inactive).

Regarding `Cc1cc(Cl)c(S(=O)(=O)NCCC(=O)O)cc1OCC(N)=O`, the inhibition is -23.5% (inactive). In the case of `CCOC(=O)COc1cc(OCC(=O)OCC)c2c(=O)cc(-c3ccccc3)oc2c1`, the inhibition is 70.3% (active). In the case of `CCC(=O)Nc1ccc(C(=O)Nc2cc(C)on2)cc1` it was 8.5% (inactive); in that of `CC(=O)c1cccc(S(=O)(=O)N2CCC(n3nnc4cc(F)ccc43)CC2)c1`, -31% (inactive). On to `CCOC(=O)C1CCN(C(=O)C2CCN(S(=O)(=O)c3c(C)noc3C)CC2)CC1`, for which the inhibition was 10.2% (inactive). For the compound `O=C(COC(=O)CCc1c[nH]c(=O)[nH]1)Nc1ccccc1Cl`, the inhibition was -6% (inactive). To `O=C(CS(=O)(=O)c1cn(Cc2ccc(Cl)cc2)c2ccccc12)N1CCOCC1` belongs 41% (inactive); to `O=C(Cc1ccc(S(=O)(=O)N2CCCC2)s1)NC1CCCCCC1`, 35.1% (inactive).

As to `CCN(CC)P(=O)(/C(Cl)=C\Nc1c(C)n(C)n(-c2ccccc2)c1=O)N(CC)CC`, the inhibition was -8.4% (inactive). In the case of `Cc1ccc(S(=O)(=O)c2c(COC(=O)c3cccc(Cl)c3)c(-c3ccccc3)nn2C)cc1` it was 49.8% (inactive). In the case of `Cc1cccc(C)c1NC(=O)CCS(=O)(=O)c1cccc2nsnc12` it was -1% (inactive). In the case of `COCCN1C(=O)c2oc3c(C)cc(C)cc3c(=O)c2C1c1cccc(O)c1` (stereo not given) it was 98.6% (active); in that of `FC(F)(F)c1cc(-c2ccco2)nc(N2CCOCC2)n1`, -16.1% (inactive); in that of `CC(C)Cc1oc(C(=O)O)cc1CN`, -3.5% (inactive).

Turning to `CCCC(=O)Nc1ccc(Cl)c(NC(=O)c2ccc(Br)o2)c1`, the inhibition was 16.1% (inactive). In the case of `CCOc1ccc2nc(NCCNS(=O)(=O)c3ccccc3)c(C#N)cc2c1` it was 22.2% (inactive); in that of `CCS(=O)(=O)n1nc(-c2ccccc2)nc1SCc1ccccc1`, 87.9% (active).
